Laboratory results: PubChem BioAssay AID2315 (National Center for Advancing Translational Sciences (NCATS), 2010)
Out of some 290,000 compounds screened, about 27,000 (9.3%) were called active. What follows is part of a selection rich in actives, with near analogues and random picks from the rest. A number with no mark means an inactive call. Cut-off read from the data, not from the text of the source: active = inhibition mostly above about 28% (no sharp cut-off); inactive = mostly below about 43%.

Assay: A qHTS for Small Molecule Inhibitors of Shiga Toxin; note: 0% is about no effect
Conditions: Vero cells, Shiga toxin protein synthesis inhibition reporter; at 38.7 µM, active compounds read high

SMILES | inhibition
COCCNC(=O)COc1ccccc1C | -1.68%
Cc1ccccc1NC(=O)NCc1ccco1 | 18.7%
c1ccc2sc(C3CCCNC3)nc2c1 (centres undefined) | 69.9% (active)
Cc1nc(N2CCOCC2)nc2c1CCCC2 | 35.4%
CCCCCCSc1nsc(N)n1 | 59.2% (active)
Cc1ccc(NC(=O)C(=O)NCc2ccco2)c(C)c1 | 109% (active)
Cc1ccc(N2CCN(c3ccc([N+](=O)[O-])cn3)CC2)c(C)c1 | -5.14%
COc1cccc(NC(=O)C/C(C)=N/NC(=O)C2CCCCC2)c1 | 5.94%
OC(COc1ccc(F)cc1Cl)CN1CCc2ccccc2C1 (centres undefined) | 16.9%
C=CCNc1nc(N)c([N+](=O)[O-])c(NC2CCCCC2)n1 | 14.1%
CC1C(=O)N(Cc2ccccc2)c2ccccc2N1C(=O)c1ccccc1 (centres undefined) | 2.9%
Cc1ccc(C(=O)NC(=S)Nc2ccccc2C)cc1 | 97.5% (active)
Cc1ccc(C(=O)N/C(=C\c2ccc(F)cc2)C(=O)NCCN2CCOCC2)cc1 | -6.91%
CC(C)Oc1ccc(CN2CCC(n3nccc3NC(=O)c3cccnc3)CC2)cc1 | -10.5%
CCNS(=O)(=O)c1ccc(CCC(=O)N2CCN(c3ccc(OC)cc3)CC2)cc1 | 13.1%
Cc1cccc(NS(=O)(=O)c2ccc(C(=O)NCC(C)(C)N3CCOCC3)cc2)c1C | -13%
Cc1ccc2c(c1)N(CC(=O)NCC1CCCO1)C(=O)CO2 (centres undefined) | 40.5%
CC(C)CC(=O)Nc1ccc(Cc2ccncc2)cc1 | -5.26%
O=C(NC1CCCC1)C(c1c(F)cccc1Cl)N(C(=O)c1csnn1)C1CC1 (centres undefined) | -2.62%
COc1ccc(C(=O)Nc2nc(-c3ccc(OC)cc3)c(-c3ccc([N+](=O)[O-])cc3)s2)cc1 | -3.81%
O=C(NCc1ccco1)c1nn2cccnc2c1Cl | 18.5%
Cn1c(NN)nc2sc3c(c2c1=O)CCC3 | 12.5%
CC(NCC(=O)Nc1cc(Cl)cc(Cl)c1)c1ccccc1 (centres undefined) | -4.69%
CCOc1ccc(NC(=O)NNC(=O)c2ccc(Cl)cc2Cl)cc1 | 13.5%
CCc1cccc(NC(=O)CCCN2C(=O)C(c3ccccc3)Oc3cccnc32)c1 (centres undefined) | -2.72%

SMILES | inhibition
CCc1cccc(NC(=O)C2CCCN(S(=O)(=O)c3ccc4[nH]c(=O)ccc4c3)C2)c1 (centres undefined) | -5.44%
COc1ccc(N(CCC#N)S(=O)(=O)c2ccc(Cl)cc2)cc1 | 42.6% (active)
Nc1ccccc1SC(C[N+](=O)[O-])c1ccccc1 (centres undefined) | 77.6% (active)
Cc1ccc(Oc2cc(NC(=O)CCCn3nc(C)c([N+](=O)[O-])c3C)cc([N+](=O)[O-])c2)cc1 | 9.13%
CC1CCCN(CC(=O)Nc2cc(Cl)ccc2Oc2ccccc2)C1 (centres undefined) | 0.789%
O/N=C(\C[n+]1ccccc1)c1ccc(Br)cc1 | 13.2%
COc1ccc(C)cc1NC(=O)NCCCCc1ccccc1 | 14.6%
Cc1cc(C)nc(NC(=O)Nc2ccccc2C(F)(F)F)n1 | 59.8% (active)
O=C(NCCCN1CCCCCC1)c1ccc(N2CCCC2=O)cc1 | 0.987%
Cc1onc(C(=O)NCc2ccc(F)cc2)c1[N+](=O)[O-] | 15.4%
Cc1cccc(CCNS(=O)(=O)c2ccc3c(c2)NC(=O)CO3)c1 | -6.16%
Cc1cc(C(F)F)nn1CC(=O)NC1CCCCCC1 | -2.84%
Cc1ccc(C(=O)NCCN2CCOCC2)cc1C | 19%
COc1ccccc1CNC(=O)C1CCN(S(=O)(=O)c2ccc3c(c2)OCCO3)CC1 | -11.4%
Cc1c(C(=O)N2CCCC2)c(S(=O)(=O)NCC(C)c2ccccc2)c(C)n1C (centres undefined) | -3.94%
CCSc1nnc(-c2cc3c(s2)-c2ccccc2CC3)o1 | 73.3% (active)
O=C(c1c(F)cccc1F)N1CCN(S(=O)(=O)c2ccc3c(c2)OCCO3)CC1 | 2.06%
O=C(Cn1ncc(N2CCCC2)c(Br)c1=O)c1ccc(Cl)cc1 | 37.7% (active)
O=C(c1cccs1)C1C(c2ccc(Br)cc2)NC(=S)NC1(O)C(F)(F)F (centres undefined) | 69.1% (active)
Cc1c(NC(=O)c2cc(-c3ccc(Br)cc3)on2)c(=O)n(-c2ccccc2)n1C | 20%
CCN(CC)C(=O)c1sc2nc(-c3ccccc3)ccc2c1N | 165% (active)
Cc1ccc(S(=O)(=O)c2nc(-c3cccs3)oc2NCc2cccnc2)cc1 | -2.32%
Cc1ccc(C)c(NC(=O)NNC(=O)c2ccc3ccccc3c2O)c1 | -2.25%
CCC(=O)Nc1cccc(NC(=O)CSc2nnnn2C2CCCC2)c1 | -2.63%
COc1cc2c(cc1OC)C(/C=C/c1ccco1)=NCC2 | -7.71%

SMILES | inhibition
O=C(N/N=C/c1ccc(OCc2ccccc2)cc1)c1ccc(O)cc1 | 51.1%
S=C(NCCc1ccccc1)Nc1ccccc1 | 57.4% (active)
CC(C)c1nnc(NC(=O)CCC(=O)N2CCN(c3cccc(Cl)c3)CC2)s1 | -4.62%
COc1ccc(S(=O)(=O)N2CCC(C(=O)NCc3ccco3)CC2)cc1C | -3.78%
Cc1cccc(NC(=O)CSc2nnc(-c3ccco3)o2)c1 | -23.3%
COc1ccc(Nc2nc(-c3cccnc3)nc3ccccc23)cn1 | -3.47%
COc1ccc(CCNC(=O)CCCCCNC(=O)N2CCn3c2nc2ccccc23)cc1OC | 4.93%
Cc1nc2ccccc2c(=O)n1NC(=O)c1ccc(Cl)c([N+](=O)[O-])c1 | -9.41%
CC(=O)c1ccc(NC(=O)CSC(=S)N2CCCC2)cc1 | -2.78%
Cc1nnc(OCC(=O)NCCC2=CCCCC2)c2ccccc12 | -1.67%
COc1ccc(N2CCN(S(=O)(=O)c3ccc4c(c3)NC(=O)C(C)C(=O)N4)CC2)cc1 (centres undefined) | -6.85%
CCN(CC)CCCNC(=O)c1cn(C)c2ccc(S(=O)(=O)N(C)C3CCCCC3)cc2c1=O | -11.8%
CC1CCN(S(=O)(=O)c2ccc3c(ccn3CC(=O)O)c2)CC1 | -22.5%
CCC(=O)Nc1ccc(Nc2nc(Cl)nc(Nc3ccc(NC(=O)CC)cc3)n2)cc1 | 4.44%
CC1(C)CCSC(/C=C/c2ccccc2)=N1 | 52.2% (active)
CCc1nnc(NS(=O)(=O)c2ccc(NC(=S)NC(=O)c3cccs3)cc2)s1 | -15.7%
O=C(Cn1nnc(-c2ccccc2)n1)NCc1ccccc1 | -10.9%
CCCc1ccc(OCCNC(=O)c2ccco2)cc1 | 78.3% (active)
CCCc1cc(=O)oc2c(C)c(OC(C)C(=O)NCC(O)c3ccccc3)ccc12 (centres undefined) | -4.11%
C=CCNC(=O)c1ccc2c3n(nc2c1)-c1ccc(C)cc1CO3 | 83.8% (active)
Cc1ccc(NC(=O)C2CCCN2S(=O)(=O)c2cccc3cccnc23)c(C)c1 (centres undefined) | -11.1%
CCN(Cc1ccccc1)C(=O)CCS(=O)(=O)c1ccc2c(c1)oc(=O)n2C | 0.994%
COc1ccc(C(=O)COC(=O)CNC(=O)c2cccs2)cc1Br | -12%
Cc1cc(-c2csc(N)n2)c(C)n1-c1ccccc1 | 34.4%
CSc1nc2ccc(NC(=O)c3c(F)cccc3F)cc2s1 | 90.3% (active)

SMILES | inhibition
CSCc1cc(N(C)C)nc(SCc2ccc(Cl)cc2Cl)n1 | -20.3%
COc1ccc(NC(=O)C(C)SCc2ccccc2)cc1 (centres undefined) | 40.5%
COc1cc(NC(=O)C2=CC(c3ccco3)=NS(=O)(=O)N2C)cc(OC)c1OC | -2.22%
COc1ccc(Nc2nc(N)nc(CSC(=S)N3CCC(C)CC3)n2)cc1 | 76.8% (active)
O=C(Cc1c(F)cccc1Cl)N1CCN(C(=O)c2ccco2)CC1 | -5.75%
N/C(=N\OC(=O)CCc1ccccc1)c1cccnc1 | 55.1% (active)
Cc1ccc(C)c(NS(=O)(=O)c2c(C)[nH]c(C)c2C(=O)N2CCCCC2)c1 | 2.83%
CCOC(CNC(=O)C(=O)NCC(c1ccco1)N1CCN(c2ccc(OC)cc2)CC1)OCC (centres undefined) | 14.3%
CCOC(=O)CCCN1CC(O)=C(c2nc3ccccc3s2)C1=N | 21.6%
COC(=O)CCNc1ccc2c(c1)OCCO2 | 155% (active)
O=C(c1ccc(Oc2ccc(Cl)cc2)c([N+](=O)[O-])c1)N1CCCC1 | -5.51%
CCOc1ccccc1NC(=O)NC1CCCCCCC1 | -4.06%
CCOc1ccc(CCNC(=O)Nc2ccccc2)cc1OCC | 7.13%
Cc1cc(=O)[nH]c(SCC(=O)N2c3ccccc3CC2C)n1 (centres undefined) | -7.96%
COc1cc(CNc2ncn[nH]2)ccc1OCc1ccccc1C | 67.9% (active)
CCN(CC(=O)Nc1ccc2c(c1)OCO2)S(=O)(=O)c1ccccc1 | 2.17%
CCOC(=O)N1CCC(N2Cc3cccc(C(=O)Nc4ccc(S(=O)(=O)N(CC)CC)cc4)c3C2=O)CC1 | -14%
Clc1ccc(-c2csc(-c3ccncc3)n2)cc1 | 78.2% (active)
O=c1cc(-c2ccc(O)cc2)oc2c([C@@H]3O[C@H](CO)[C@@H](O)[C@H](O)[C@H]3O)c(O)cc(O)c12 | 18.1%
O=S(=O)(c1cccc(Cn2nnc(-c3ccc(F)cc3)n2)c1)N1CCOCC1 | -6.53%
CC(=O)Oc1ccc2c(c1)C(=O)c1ccccc1C2=O | 49.5%
NS(=O)(=O)c1cccc(NC(=O)COC(=O)/C=C/c2ccco2)c1 | 26.6%
CCCSc1nc2[nH]ncc2c(=O)[nH]1 | -9.31%
COc1ccc(C(=O)OCC(=O)NCCCc2ccccc2)cc1OC | -3.51%
